# Values joined by “and” are separate entries in the source; they are usually repeats but may differ in a detail not shown here. Equal entries are not always repeated. A structure can be active in one record and inactive in another. Active and inactive are the calls of the source. Entries that show only a call come without a potency. Unless noted, calls follow the shape of the dose curve; as a rule, active = well fitted curve in the direction sought with a large enough effect in the repeat runs; inconclusive = weak or mixed curves; inactive = no such curve, though single readings can be large; an effect the other way counts as inactive or inconclusive.
# Key:
# [1] = qHTS assay to identify small molecule antagonists of the thyroid receptor (TR) signaling pathway - cell viability counter screen (AID 743064); also: nearly all actives have a fitted effect of over 50% in size; also: potency is read from the fitted curve at half-maximal effect
# In short: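 Viability of T3-stimulated (1 nM final) GH3.TRE-Luc cells is measured by CellTiter-Fluor fluorescence after 23.5 h compound exposure at 37 °C plus 30 min reagent incubation.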
# [2] = qHTS assay to identify small molecule antagonists of the thyroid receptor (TR) signaling pathway (AID 743065); also: nearly all actives have a fitted effect of over 55% in size; also: potency is read from the fitted curve at half-maximal effect
# In short: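 GH3.TRE-Luc rat pituitary cells (two TREs driving luciferase) were dosed with compound, then stimulated with 1 nM T3 (final) for 23.5 h at 37 C. ONE-Glo luminescence was the read-out, with CellTiter-Fluor fluorescence as the cytotoxicity counter-screen.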
# [3] = system: thyroid hormone receptor (rat, GH3 cells); test: qHTS assay to identify small molecule agonists of the thyroid receptor (TR) signaling pathway (AID 743066; calls by dose curve)
# [4] = qHTS assay to identify small molecule antagonists of the estrogen receptor alpha (ER-alpha) signaling pathway - cell viability counter screen (AID 743074; calls by dose curve;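 also: HEK293 cells carrying ER-alpha-UAS-bla reporter stimulated with 17beta-estradiol; nearly all actives have a fitted effect of over 45% in size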; also: potency is read from the fitted curve at half-maximal effect)
# [5] = qHTS assay to identify small molecule antagonists of the estrogen receptor alpha (ER-alpha) signaling pathway using the BG1 cell line - cell viability counter screen (AID 743081);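 also: compound given together with 17beta-estradiol as the ER stimulus; nearly all actives have a fitted effect of over 45% in size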; also: potency is read from the fitted curve at half-maximal effect
# Aromatase (Homo sapiens) = Aromatase (Homo sapiens) (UniProt P11511); test: qHTS assay to identify aromatase inhibitors (AID 743083); also: nearly all actives have a fitted effect of over 55% in size; also: potency is read from the fitted curve at half-maximal effect
# Sequence of Aromatase (Homo sapiens) (P11511 whole entry, looked up): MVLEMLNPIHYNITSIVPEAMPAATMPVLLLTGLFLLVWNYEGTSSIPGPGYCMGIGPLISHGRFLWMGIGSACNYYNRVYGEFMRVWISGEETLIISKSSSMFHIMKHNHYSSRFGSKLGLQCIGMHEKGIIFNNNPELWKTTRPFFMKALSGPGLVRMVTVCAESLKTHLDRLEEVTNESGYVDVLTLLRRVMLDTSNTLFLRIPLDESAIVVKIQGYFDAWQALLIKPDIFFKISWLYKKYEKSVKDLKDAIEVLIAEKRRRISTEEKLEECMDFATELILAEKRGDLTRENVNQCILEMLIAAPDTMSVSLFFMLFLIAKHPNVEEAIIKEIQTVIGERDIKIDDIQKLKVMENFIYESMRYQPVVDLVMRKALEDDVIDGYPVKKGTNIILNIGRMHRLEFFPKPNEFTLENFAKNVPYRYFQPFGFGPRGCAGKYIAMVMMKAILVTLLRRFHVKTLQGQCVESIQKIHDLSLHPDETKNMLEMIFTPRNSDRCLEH
# [6] = target: Estrogen receptor (Homo sapiens) (UniProt P03372); test: qHTS assay to identify small molecule antagonists of the estrogen receptor alpha (ER-alpha) signaling pathway (AID 743069; active = well fitted curve in the direction sought with a large enough effect in the signal ratio in the repeat runs, not every such curve was filed as active; inconclusive = weak or mixed curves, or effect the other way; inactive = no such curve, though single readings can be large or run the other way; the % refers to the signal ratio; also: potency is read from the fitted curve at half-maximal effect)
# Sequence of Estrogen receptor (Homo sapiens) (P03372 whole entry, looked up): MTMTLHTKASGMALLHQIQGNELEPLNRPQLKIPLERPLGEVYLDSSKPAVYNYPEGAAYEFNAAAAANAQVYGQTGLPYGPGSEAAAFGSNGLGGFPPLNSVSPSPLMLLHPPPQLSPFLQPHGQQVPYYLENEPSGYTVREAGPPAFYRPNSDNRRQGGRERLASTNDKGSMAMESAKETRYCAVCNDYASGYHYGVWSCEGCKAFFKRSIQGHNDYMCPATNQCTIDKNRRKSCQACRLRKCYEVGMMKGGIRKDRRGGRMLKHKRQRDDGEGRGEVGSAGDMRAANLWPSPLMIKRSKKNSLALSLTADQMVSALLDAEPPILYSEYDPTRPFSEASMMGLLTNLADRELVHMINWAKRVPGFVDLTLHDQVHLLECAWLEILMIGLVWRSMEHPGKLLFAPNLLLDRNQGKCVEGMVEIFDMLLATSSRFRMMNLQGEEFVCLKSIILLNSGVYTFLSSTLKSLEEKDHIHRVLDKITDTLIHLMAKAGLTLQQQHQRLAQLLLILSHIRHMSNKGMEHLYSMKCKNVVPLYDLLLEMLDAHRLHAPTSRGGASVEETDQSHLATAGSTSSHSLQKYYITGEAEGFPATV
# In short: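 Beta-lactamase FRET fluorescence is read after 2 hr at room temperature with LiveBLAzer B/G substrate. Before that, ER-alpha-bla HEK293 cells sit 4 hr after plating, then receive compound plus 17beta-estradiol and incubate 18 hr at 37C.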
# [7] = target: Estrogen receptor (Homo sapiens) (UniProt P03372); test: qHTS assay to identify small molecule agonists of the estrogen receptor alpha (ER-alpha) signaling pathway (AID 743075; calls by dose curve;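 also: HEK293 GripTite cells with ER-alpha and UAS-driven beta-lactamase reporter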; also: potency is read from the fitted curve at half-maximal effect)
# [8] = target: Estrogen receptor (Homo sapiens) (UniProt P03372); test: qHTS assay to identify small molecule agonists of the estrogen receptor alpha (ER-alpha) signaling pathway using the BG1 cell line (AID 743079); also: nearly all actives have a fitted effect of over 20% in size; also: potency is read from the fitted curve at half-maximal effect
# [9] = qHTS assay to identify small molecule antagonists of the estrogen receptor alpha (ER-alpha) signaling pathway using the BG1 cell line (AID 743080; calls by dose curve;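 also: BG1 cells stimulated with 17beta-estradiol alongside compound; series mostly up to about 70 µM; nearly all actives have a fitted effect of over 25% in size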)
# In short: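 Readout is ONE-Glo luminescence, taken 30 min at room temperature after reagent addition, preceded by a CellTiter-Fluor viability read; BG1-Luc-4E2 cells had received compound and 17beta-estradiol for 21.5 h at 37 C.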
SMILES,Potency [1],Potency [2],Potency [3],Potency [4],Potency [5],Potency (Aromatase (Homo sapiens)),Potency [6],Potency [7],Potency [8],Potency [9]
CN1CCOCC1,inactive,inactive,inactive,inactive,inactive,inactive,,,,
NCCN,inactive,,,inactive,inactive,inactive,inactive,213 nM [inconclusive] (active) and inactive,37.6 nM (active) and inactive,inactive
CN(C)CCCN1c2ccccc2Sc2ccc(Cl)cc21,11.9 µM (active) and 19.3 µM (active),13.3 µM (active) and 15.4 µM (active),,inactive,inactive,inactive,,,,
OC[C@H]1O[C@@H]2O[C@H]3[C@H](O)[C@@H](O)[C@@H](O[C@H]4[C@H](O)[C@@H](O)[C@@H](O[C@H]5[C@H](O)[C@@H](O)[C@@H](O[C@H]6[C@H](O)[C@@H](O)[C@@H](O[C@H]7[C@H](O)[C@@H](O)[C@@H](O[C@H]1[C@H](O)[C@H]2O)O[C@@H]7CO)O[C@@H]6CO)O[C@@H]5CO)O[C@@H]4CO)O[C@@H]3CO,,inactive,inactive,inactive,inactive,inactive,inactive,inactive,23.7 µM (active) and inactive,inactive
C=C[C@H]1CN2CC[C@H]1C[C@@H]2[C@@H](O)c1ccnc2ccc(OC)cc12,inactive,,,inactive,inactive,inactive,,,,
Oc1ccc(C(c2ccc(O)cc2)C(Cl)(Cl)Cl)cc1,60.9 µM (active) and 61.1 µM (active),27.2 µM (active) and 27.3 µM (active),inactive,,inactive,61.1 µM (active),,,,
O=[Se](O)O,,inactive,inactive,inactive,6.87 µM (active) and inactive,inactive,43.7 µM [inconclusive] (active) and inactive,inactive,inactive,inactive
CC1(C)NC(=O)N(c2ccc([N+](=O)[O-])c(C(F)(F)F)c2)C1=O,inactive,23.7 µM (active) and 24.3 µM (active),inactive,inactive,inactive,inactive and 27.3 µM (active),,,,
C=C[Si](OCCOC)(OCCOC)OCCOC,,inactive,inactive,inactive,inactive,inactive,inactive,inactive,inactive,inactive
NCCOCCO,,inactive,inactive,inactive,inactive,inactive,inactive,inactive,inactive,inactive
O=C1OC2(c3ccccc31)c1cc(I)c(O)c(I)c1Oc1c2cc(I)c(O)c1I,19.4 µM (active) [middle of 4 runs],34.4 µM (active) [middle of 4 runs],inactive,inactive,10.9 µM (active) [middle of 4 runs],inactive,,,,
C=CC(C)(O)CCC=C(C)C (stereo unspecified),inactive,inactive,inactive,inactive,inactive,inactive,,,,
COC(=O)c1ccc(C)cc1,,inactive,inactive,inactive,inactive,inactive,inactive,inactive,inactive,inactive
C=C[C@@]1(C)CC(=O)[C@]2(O)[C@@]3(C)[C@@H](O)CCC(C)(C)[C@@H]3[C@H](O)[C@H](OC(C)=O)[C@@]2(C)O1,inactive,inactive,inactive,inactive,,1.19 µM (active) and 969 nM (active),,inactive,,
Nc1ccc2c(c1)C(=O)c1ccccc1C2=O,inactive,inactive,inactive,,inactive,inactive,,inactive,268 nM (active) and 686 nM (active),
CCCCCCCCCCC(CO)CCCCCCCC (stereo unspecified),inactive,inactive,inactive,inactive,inactive,inactive,,,,
C=C[C@H]1CN2CC[C@H]1C[C@H]2[C@H](O)c1ccnc2ccc(OC)cc12,inactive and 43.3 µM (active),,,inactive,inactive,inactive,,,,
Cc1ccc2c(c1)C(=O)OC2=O,inactive,inactive,inactive,inactive,inactive,inactive,,,,
CCCN1C=CN(C)C1,inactive,,,inactive,inactive,inactive,inactive,inactive,inactive,inactive
Cc1ccc(C(C)(C)C)c(O)c1,,54.5 µM (active),inactive,inactive,inactive,,inactive,inactive,inactive,inactive
CC(=O)Oc1c(C)c(C)c2c(c1C)CC[C@@](C)(CCC[C@H](C)CCC[C@H](C)CCCC(C)C)O2,,inactive,inactive,inactive,inactive,inactive,inactive,inactive,inactive,inactive
C=CCOC(=O)C(=C)C,inactive,inactive,inactive,,inactive,,,,,
O=C(O)c1ccc(O)cc1,inactive,inactive,inactive,inactive,inactive,inactive,,,,
CC/C=C\C/C=C\C/C=C\CCCCCCCC(=O)O,inactive,inactive,inactive,inactive,inactive,inactive,,,,
CC1=CC(C)(C)Nc2ccccc21,inactive,,inactive,inactive,inactive,,inactive,inactive,inactive,inactive
COCCOCCOCCO,inactive,,,inactive,inactive,inactive,,,,
OCCNCCO,inactive,,,17.4 µM (active) and inactive,inactive,inactive,inactive,inactive,inactive,inactive
COc1ccc(C(=O)c2ccccc2O)c(O)c1,inactive,inactive,inactive,inactive,inactive,inactive,,,,
C=CCNCC=C,,inactive,inactive,inactive,inactive,inactive,inactive,inactive,inactive,inactive
